Screening data: PubChem BioAssay, Broad Institute
STAT3 binder: binds human STAT3 on microarray. P40763. Small molecule microarray, His-STAT3 binding, anti-His fluorescence. calls only. 17,000 compounds, 0.2% hits;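 active = compounds whose four printed spots each show fluorescence over background unusually high for their array block, chance value under 7%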
NFkB SMM: binds human NF-kappa-B p105 on microarray; P19838; calls only; AID 624139; Small molecule microarray, anti-His fluorescence binding; 17,000 compounds, 1.3% hits;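 active = spot fluorescence over background significantly raised, with a chance value under 7% in all four replicate spots of the compound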;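 also: probe protein is his-tagged human p50 processed subunit at 1 µg/ml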
Target sequence (P19838 1-433 limits assumed): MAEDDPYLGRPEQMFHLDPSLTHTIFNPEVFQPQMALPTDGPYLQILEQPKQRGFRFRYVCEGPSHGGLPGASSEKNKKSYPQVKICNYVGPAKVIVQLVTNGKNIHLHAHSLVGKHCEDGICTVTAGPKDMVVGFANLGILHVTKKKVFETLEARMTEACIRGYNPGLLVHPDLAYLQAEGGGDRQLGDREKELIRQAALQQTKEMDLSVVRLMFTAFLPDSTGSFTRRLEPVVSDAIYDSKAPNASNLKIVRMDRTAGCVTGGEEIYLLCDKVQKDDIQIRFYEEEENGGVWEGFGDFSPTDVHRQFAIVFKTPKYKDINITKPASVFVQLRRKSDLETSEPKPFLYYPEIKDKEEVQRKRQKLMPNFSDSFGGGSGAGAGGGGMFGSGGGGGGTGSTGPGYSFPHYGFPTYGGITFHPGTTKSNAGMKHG
p53 mut binder: mutant p53 (human) binding | 17,000 compounds, 0.4% hits | calls only | small molecule microarray binding, anti-GST fluorescence;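 active = compounds whose four printed spots each glow above background more than chance allows, each with a p-value under 7%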
Myc binder: c-Myc (human) binding | P01106 | small molecule microarray, His-c-Myc binding, anti-His fluorescence | calls only | 17,000 compounds, 1.5% hits;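 active = spot fluorescence over background with P-value below 7% in all four replicate spots, showing protein binding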
Calls only; - = inactive; + = active, no number. In the library only some 2.1% were active in any assay of this set; here they are far more common.

SMILES | STAT3 binder | NFkB SMM | p53 mut binder | Myc binder
C[C@H](CO)N1C[C@H](C)[C@H](CN(C)Cc2ccccc2)OCCCC[C@H](C)Oc2ccc(NC(=O)CCCN(C)C)cc2C1=O | - | + | - | -
CC(C)=CCC/C(C)=C/CC/C(C)=C/CSc1ncn[nH]1 | - | - | - | -
COc1ccc(NCC(O)Cn2ccc3ccccc32)cc1 (stereo not drawn) | - | - | - | -
COC(=O)c1c(NC(=O)CSc2nnc3ccccn23)sc(C)c1C | - | - | - | -
COC(=O)c1c(NC(=S)Nc2ccn(C)n2)sc(C(=O)N(C)C)c1C | - | - | - | -
C[C@H]1CN([C@@H](C)CO)C(=O)Cc2cc(NS(=O)(=O)c3ccc(Cl)cc3)ccc2O[C@H]1CN(C)CC1CCCCC1 | - | - | - | -
CC(C)c1ccccc1OCC(=O)Nc1sc2c(c1C(N)=O)CCCC2 | - | - | - | -
C[C@H]1CCCCO[C@@H](CN(C)C(=O)C2CCCCC2)[C@@H](C)CN([C@@H](C)CO)C(=O)c2cc(NC(=O)Nc3ccccc3)ccc2O1 | - | + | - | +
C/C=C(\C)C(=O)O[C@H]1[C@H](OC(C)=O)[C@@]2(CO)C(CC1(C)C)C1=CCC3[C@@]4(C)CC[C@H](O[C@@H]5O[C@H](C(=O)O)[C@@H](O)[C@H](O[C@@H]6O[C@H](CO)[C@H](O)[C@H](O)[C@H]6O[C@@H]6O[C@@H](C)[C@H](O)[C@@H](O)[C@H]6O)[C@H]5O[C@@H]5O[C@H](CO)[C@@H](O)[C@H](O)[C@H]5O)C(C)(C)C4CC[C@@]3(C)[C@]1(C)C[C@H]2O (stereo partly drawn) | - | + | - | -
COC(=O)c1sc(NC(=O)COc2ccc(C(C)C)cc2)c(C#N)c1C | - | - | - | -
COc1ccc(C(=O)CSc2nc3ccccc3c(=O)[nH]2)cc1OC | - | - | - | -
COc1ccc(C(=O)c2ccccc2)c(Oc2nc([N+](=O)[O-])nn2C)c1 | - | - | - | -
C[C@H]1CCCCO[C@H](CN(C)C(=O)CCC(F)(F)F)[C@@H](C)CN([C@@H](C)CO)C(=O)c2cc(NS(C)(=O)=O)ccc2O1 | - | + | - | +
CC1OC(OC2C(CO)OC(OC(=O)[C@]34CCC(C)(C)CC3C3=CCC5[C@@]6(C)CC[C@H](OC7OC(C)C(OC8OCC(O)(COC9OCC(O)C(OC%10OCC(OC%11OCC(O)(CO)C%11O)C(O)C%10O)C9O)C8O)C(O)C7O)C(C)(C)C6CC[C@@]5(C)[C@]3(C)CC4)C(O)C2O)C(O)C(O)C1O (stereo partly drawn) | - | + | - | +
CC(C)C(NCCC(O)c1ccc(Br)cc1)C(=O)O (stereo not drawn) | - | - | - | -
C[C@@H]1CN([C@H](C)CO)C(=O)c2cc(N(C)C)ccc2O[C@@H](C)CCCCO[C@@H]1CN(C)Cc1ccccc1 | + | - | + | -
COc1c(C=O)c(O)cc2c1C(=O)c1ccccc1C2=O | - | - | - | +
CCCC(O)c1c(O)cccc1C1(O)CC(=O)C/C1=C\C(O)CC(=O)O (stereo not drawn) | - | - | - | -
COc1ccc(NC(=O)Nc2ccc3c(c2)CC(=O)N([C@@H](C)CO)C[C@H](C)[C@@H](CN(C)Cc2ccc(Oc4ccccc4)cc2)O3)cc1 | - | - | + | -
Cc1cc(C)n(CC(O)Cn2ccc3ccccc32)n1 (stereo not drawn) | - | + | - | +
Cc1noc(C)c1S(=O)(=O)N(C)C[C@H]1OCCCC[C@@H](C)Oc2ccc(NC(=O)NC(C)C)cc2C(=O)N([C@@H](C)CO)C[C@H]1C | - | - | - | +
COc1cc(CCC(=O)O)cc(OC)c1OC | - | - | - | -
CCc1ccc(S(=O)(=O)NCC(=O)O)cc1 | - | + | - | +
OCCN(CCO)Cc1ccc(Br)cc1 | - | - | + | -
c1ccc(Cn2ccnc2SCc2nnc(-c3ccccc3)o2)cc1 | - | - | + | +
SMILES | STAT3 binder | NFkB SMM | p53 mut binder | Myc binder
C=C1CC[C@@]2(OC1)O[C@H]1CC3[C@@H]4CC=C5C[C@H](O[C@@H]6OC[C@H](O)[C@H](O)[C@H]6O[C@@H]6O[C@@H](C)[C@H](O)[C@@H](O)[C@H]6O)C[C@@H](O)[C@]5(C)C4CC[C@]3(C)[C@H]1[C@@H]2C (stereo partly drawn) | - | + | - | +
Cc1ccc(OCC(=O)N(c2ccccn2)C2CCCCC2)c(C)c1 | - | - | - | -
Cc1noc(C)c1S(=O)(=O)N(C)C[C@@H]1OCCCC[C@@H](C)Oc2ccc(N(C)C)cc2C(=O)N([C@H](C)CO)C[C@H]1C | - | + | - | +
COCCNC(=S)Nc1nc(OC)cc(OC)n1 | - | - | - | +
O=C(O)C1=C[C@H](c2ccc(C(F)(F)F)cc2)C[C@H](OCCCCO)O1 | + | - | - | -
COC(=O)C1c2c(oc3cc(CO)cc(O)c3c2=O)C=CC1O (stereo not drawn) | - | - | - | -
C[C@@H]1CN([C@H](C)CO)C(=O)Cc2cc(N(C)C)ccc2O[C@H]1CN(C)S(=O)(=O)c1cccs1 | - | - | - | -
C[C@@H]1CCCCO[C@H](CN(C)C(=O)CCC(F)(F)F)[C@@H](C)CN([C@@H](C)CO)C(=O)c2cc(NC(=O)CCC(F)(F)F)ccc2O1 | - | - | - | -
CO[C@H]1CC(O[C@@H]2/C(C)=C/C[C@@H]3C[C@@H](C[C@]4(CC[C@H](C)[C@@H](C5CCCCC5)O4)O3)OC(=O)[C@@H]3C=C(C)/C(=N/O)[C@H]4OC/C(=C\C=C\[C@@H]2C)[C@]43O)O[C@@H](C)C1O (stereo partly drawn) | - | - | - | -
C[C@H]1CN([C@@H](C)CO)C(=O)Cc2cc(NC(=O)Nc3ccc(F)cc3)ccc2O[C@H]1CN(C)CC1CC1 | + | - | - | -
C[C@H](CO)N1C[C@H](C)[C@H](CN(C)Cc2ccncc2)OCCCC[C@H](C)Oc2ccc(NC(=O)Nc3ccccc3)cc2C1=O | + | - | + | -
Cc1ncc([N+](=O)[O-])n1Cc1n[nH]c(=S)n1C | - | - | - | -
COc1ccc(S(=O)(=O)N(C)C[C@@H]2Oc3ccc(NC(=O)Nc4ccc(C(F)(F)F)cc4)cc3CC(=O)N([C@@H](C)CO)C[C@H]2C)cc1 | - | - | - | -
Cn1nnnc1SCCNC/C=C/c1ccccc1 | - | - | - | +
COC(=O)c1ccccc1NC(=O)CN1C(=O)c2cccc3cccc1c23 | - | - | - | -
CCOC(=O)c1ccc(NC(=O)C(C)Sc2nc3ccccc3[nH]2)cc1 (stereo not drawn) | - | - | - | -
C[C@@H]1CCCCO[C@@H](CN(C)C(=O)CCC(F)(F)F)[C@@H](C)CN([C@H](C)CO)C(=O)c2cc(NS(=O)(=O)c3ccccc3)ccc2O1 | - | - | - | -
C[C@@H]1CCCCO[C@@H](CN(C)Cc2ccc(C(F)(F)F)cc2)[C@@H](C)CN([C@H](C)CO)C(=O)c2cc(NC(=O)C3CCCCC3)ccc2O1 | - | - | - | -
C[C@H](CO)N1C[C@H](C)[C@H](CN(C)C(=O)C2CCCCC2)OCCCC[C@H](C)Oc2ccc(NC(=O)Nc3ccccc3)cc2C1=O | - | - | - | +
Cc1nn(CC(=O)Nc2ccc3c(c2)nc(CN2CCCC2)n3C)c(=O)c2ccccc12 | - | - | + | +
Clc1ccc(CSc2nnc(-c3ccco3)n2Cc2ccco2)c(Cl)c1 | - | - | + | -
COc1ccc(CCNC(=S)Nc2ccncc2)cc1OC | - | - | - | -
COC(=O)c1c(NC(=O)CC2Nc3cccc4cccc(c34)NC2=O)sc(C)c1C (stereo not drawn) | - | - | - | +
Cc1ccc(-c2csc3ncnc(SCC(=O)Nc4ccccc4C(C)C)c23)cc1 | - | - | - | -
Cc1cc2nc3c(=O)[nH]c(=O)nc-3n(C)c2cc1C=O | - | - | - | +
C[C@H](CO)N1C[C@H](C)[C@H](CN(C)C(=O)CCC(F)(F)F)OCCCC[C@H](C)Oc2ccc(NC(=O)CCC(F)(F)F)cc2C1=O | - | + | - | +
CC(C)NC(=O)Nc1ccc2c(c1)C(=O)N([C@@H](C)CO)C[C@H](C)[C@H](CN(C)Cc1ccccc1)OCCCC[C@@H](C)O2 | - | - | - | -
